Reference: PubChem BioAssay AID1159580 (chemical genetic matrix, 2015)
Among all 5,500 compounds or so, about 2,000 (36%) were called active. Not shown: some 18% with an inconclusive outcome. Cut-off read from the data, not from the text of the source: active = normalized growth mostly below about 0.91 (no sharp cut-off); inconclusive = no clear call, values can overlap the other calls; inactive = mostly above about 0.92. The list shows a part of the results.

Assay: chemical genetic growth profiling, strain panel (AID 1159580);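 note: tested at 20 µM; growth read once vehicle control cultures reached saturation at 30 °C; 1 = growth at the plate median or of vehicle wells; lower values mean less growth of the strain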
Settings: growth OD

Measured: normalized growth

OCC(O)Cc1ccc2c(c1)OCO2 (centres undefined)
inactive: S. cerevisiae deletion strains, locus YJR043C, strain POL32, active compounds read low 0.995 | S. cerevisiae deletion strains, locus YJR075W, strain HOC1, active compounds read low 0.984 | S. cerevisiae deletion strains, locus YKL009W, strain mrt4, active compounds read low 1 | S. cerevisiae deletion strains, locus YKL068W, active compounds read low 1 | S. cerevisiae deletion strains, locus YKL085W, strain MDH1 (second series), active compounds read low 1.03 | S. cerevisiae deletion strains, locus YKL085W, strain MDH1, active compounds read low 1.03 | S. cerevisiae deletion strains, locus YKL160W, strain elf1, active compounds read low 1 | S. cerevisiae deletion strains, locus YKL190W, strain CNB1, active compounds read low 1.02 | S. cerevisiae deletion strains, locus YKR001C, strain vps1, active compounds read low 0.999 | S. cerevisiae deletion strains, locus YKR026C, strain gcn3, active compounds read low 0.989 | S. cerevisiae deletion strains, locus YKR091W, strain srl3, active compounds read low 1 | S. cerevisiae deletion strains, locus YLL001W, strain dnm1, active compounds read low 1 | S. cerevisiae deletion strains, locus YLL026W, active compounds read low 0.997 | S. cerevisiae deletion strains, locus YLL041C, strain sdh2, active compounds read low 0.994 | S. cerevisiae deletion strains, locus YLR027C, strain aat2, active compounds read low 0.976 | S. cerevisiae deletion strains, locus YLR039C, strain RIC1, active compounds read low 1.03 | S. cerevisiae deletion strains, locus YLR058C, strain SHM2, active compounds read low 1.02 | S. cerevisiae deletion strains, locus YLR102C, strain apc9, active compounds read low 1 | S. cerevisiae deletion strains, locus YLR221C, strain rsa3, active compounds read low 0.997 | S. cerevisiae deletion strains, locus YLR258W, strain gsy2, active compounds read low 1.01 | S. cerevisiae deletion strains, locus YLR262C, strain YPT6 (second series), active compounds read low 1.01 | S. cerevisiae deletion strains, locus YLR262C, strain YPT6, active compounds read low 1.06 | S. cerevisiae deletion strains, locus YLR268W, strain sec22, active compounds read low 1 | S. cerevisiae deletion strains, locus YLR320W, strain mms22, active compounds read low 0.983 | S. cerevisiae deletion strains, locus YLR330W, strain CHS5, active compounds read low 1.01 | S. cerevisiae deletion strains, locus YLR342W, strain FKS1 (second series), active compounds read low 0.99 | S. cerevisiae deletion strains, locus YLR342W, strain FKS1, active compounds read low 0.992 | S. cerevisiae deletion strains, locus YLR357W, strain rsc2, active compounds read low 0.973 | S. cerevisiae deletion strains, locus YLR370C, strain arc18, active compounds read low 1 | S. cerevisiae deletion strains, locus YLR371W, strain rom2, active compounds read low 0.989 | S. cerevisiae deletion strains, locus YLR384C, strain iki3, active compounds read low 0.992 | S. cerevisiae deletion strains, locus YLR418C, strain cdc73, active compounds read low 1.02 | S. cerevisiae deletion strains, locus YML016C, strain PPZ1, active compounds read low 1.01 | S. cerevisiae deletion strains, locus YML032C, strain rad52, active compounds read low 0.989 | S. cerevisiae deletion strains, locus YML120C, strain ndi1, active compounds read low 0.995 | S. cerevisiae deletion strains, locus YML124C, strain tub3, active compounds read low 0.996 | S. cerevisiae deletion strains, locus YMR058W, strain fet3, active compounds read low 1.01 | S. cerevisiae deletion strains, locus YMR078C, strain ctf18, active compounds read low 0.99 | S. cerevisiae deletion strains, locus YMR125W, strain sto1, active compounds read low 0.997 | S. cerevisiae deletion strains, locus YMR129W, active compounds read low 0.994 | S. cerevisiae deletion strains, locus YMR205C, strain PFK2, active compounds read low 0.981 | S. cerevisiae deletion strains, locus YMR223W, strain ubp8, active compounds read low 0.987 | S. cerevisiae deletion strains, locus YMR231W, strain pep5, active compounds read low 0.996 | S. cerevisiae deletion strains, locus YMR263W, strain SAP30, active compounds read low 1.03 | S. cerevisiae deletion strains, locus YMR307W, strain GAS1, active compounds read low 0.956 | S. cerevisiae deletion strains, locus YNL067W, strain RPL9B, active compounds read low 1.03 | S. cerevisiae deletion strains, locus YNL071W, strain lat1, active compounds read low 1.01 | S. cerevisiae deletion strains, locus YNL128W, strain TEP1, active compounds read low 1.02 | S. cerevisiae deletion strains, locus YNL153C, strain GIM3, active compounds read low 1.03 | S. cerevisiae deletion strains, locus YNL209W, strain ssb2, active compounds read low 1.02 | S. cerevisiae deletion strains, locus YNL233W, strain BNI4, active compounds read low 1.04 | S. cerevisiae deletion strains, locus YNL248C, strain rpa49, active compounds read low 0.979 | S. cerevisiae deletion strains, locus YNL250W, strain rad50, active compounds read low 1.01 | S. cerevisiae deletion strains, locus YNL271C, strain bni1, active compounds read low 0.996 | S. cerevisiae deletion strains, locus YNL298W, strain CLA4, active compounds read low 1.01 | S. cerevisiae deletion strains, locus YNL307C, strain MCK1, active compounds read low 0.999 | S. cerevisiae deletion strains, locus YNL322C, strain KRE1 (second series), active compounds read low 1 | S. cerevisiae deletion strains, locus YNL322C, strain KRE1, active compounds read low 1.01 | S. cerevisiae deletion strains, locus YNR049C, strain mso1, active compounds read low 0.989 | S. cerevisiae deletion strains, locus YNR052C, strain pop2, active compounds read low 0.989 | S. cerevisiae deletion strains, locus YOL006C, strain TOP1, active compounds read low 1.07 | S. cerevisiae deletion strains, locus YOL012C, strain htz1 0.853 | S. cerevisiae deletion strains, locus YOL147C, strain pex11, active compounds read low 1 | S. cerevisiae deletion strains, locus YOR001W, strain rrp6, active compounds read low 0.985 | S. cerevisiae deletion strains, locus YOR061W, strain CKA2, active compounds read low 1.02 | S. cerevisiae deletion strains, locus YOR069W, strain VPS5, active compounds read low 1 | S. cerevisiae deletion strains, locus YOR070C, strain gyp1, active compounds read low 1 | S. cerevisiae deletion strains, locus YOR080W, strain dia2, active compounds read low 0.988 | S. cerevisiae deletion strains, locus YOR083W, strain WHI5, active compounds read low 1 | S. cerevisiae deletion strains, locus YOR106W, strain vam3, active compounds read low 1.03 | S. cerevisiae deletion strains, locus YOR136W, strain idh2, active compounds read low 0.993 | S. cerevisiae deletion strains, locus YOR144C, strain elg1, active compounds read low 0.997 | S. cerevisiae deletion strains, locus YOR184W, strain ser1, active compounds read low 0.99 | S. cerevisiae deletion strains, locus YOR265W, strain rbl2, active compounds read low 1 | S. cerevisiae deletion strains, locus YOR270C, strain vph1, active compounds read low 1.03 | S. cerevisiae deletion strains, locus YOR290C, strain snf2, active compounds read low 1.01 | S. cerevisiae deletion strains, locus YOR316C, strain cot1, active compounds read low 0.997 | S. cerevisiae deletion strains, locus YPL051W, strain arl3, active compounds read low 1 | S. cerevisiae deletion strains, locus YPL055C, strain LGE1, active compounds read low 1.06 | S. cerevisiae deletion strains, locus YPL078C, strain atp4, active compounds read low 1.02 | S. cerevisiae deletion strains, locus YPL106C, strain sse1, active compounds read low 0.979 | S. cerevisiae deletion strains, locus YPL240C, strain hsp82, active compounds read low 1 | S. cerevisiae deletion strains, locus YPL241C, strain CIN2, active compounds read low 1.01 | S. cerevisiae deletion strains, locus YPR119W, strain clb2, active compounds read low 0.995 | S. cerevisiae deletion strains, locus YPR141C, strain kar3, active compounds read low 0.997 | S. cerevisiae deletion strains, locus YPR163C, strain tif3, active compounds read low 0.992 | S. cerevisiae deletion strains, locus YPR167C, strain met16, active compounds read low 0.996 | S. cerevisiae deletion strains, strain wtn01, active compounds read low 0.997 | S. cerevisiae strains, strain wild type, active compounds read low 1.01
